Calls of active or inactive are those of the source.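 How the source made its calls, unless noted: active means fluorescence slope higher than the sample average by over 3 SD (cut at about -0.22 in these data, passing the limit was not always enough); inactive means the rest.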

Experiment [1] is described as follows: inhibitors of TNFa-induced NFkB p65 translocation, primary screen, imaging, HUVEC, MLSMR starter and 10KST1 sets (AID 438;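 active means inhibition above 20% together with a positive visual image hit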;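 further: compound added about 3h40 before a 20 min TNFalpha stimulation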;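 on inhibition: signal is the nuclear over cytoplasmic p65 intensity ratio per well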). The note with it: HUVEC TNFa-induced p65 nuclear translocation; cell count: measured here: nuclei count (cytotoxicity indicator), at 2.08 µM; inhibition: at 2 µM, stronger effect = higher value, 0% TNFa-plus-vehicle, 100% no-TNFa wells.
Experiment [2] can be described thus: inhibitors of mutant huntingtin aggregation, primary screen, imaging, exon1htt(103Q)mCFP cells, high-content imaging (AID 483;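 active means visual image review flags a hit and inhibition of aggregation exceeds 20%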;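 further: compound exposure lasted 3 days before fixation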;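 on nuclei count: percent of the per-plate median nuclei count of sample wells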). The note with it: exon1htt(103Q)mCFP cell line, aggregate imaging, at 2 µM; inhibition of aggregation: stronger effect = higher value; nuclei count: measured here: cell count, toxicity.
A short description of experiment [3]: inhibitors of E-selectin induction by TNFa, primary screen, imaging, HUVEC, immunofluorescence, MLSMR starter and 10KST1 sets (AID 487;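 active means visually confirmed hit in the image check and inhibition above 20%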;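 on inhibition: signal is fraction of cell area covered by stained E-selectin grains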;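 on nuclei count: 100% = median nuclei count of all wells on the same plate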). The following applies: HUVEC TNFalpha-induced E-selectin immunofluorescence imaging, at 2 µM; inhibition: stronger effect = higher value; nuclei count: measured here: cell number, toxicity.
Experiment [4] addresses Voltage-gated potassium channel subunit beta-2 (Rattus norvegicus) (UniProt P62483). The experiment can be described thus: KvBeta enzyme negative modulators, primary screen, biochemical, NADPH fluorescence (AID 622).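 Further: slope of raw intensity against log time taken from 70 to 1610 s.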 The note with it: recombinant KvBeta, 4-cyanobenzaldehyde reduction, at 10 µM, stronger effect = higher value.
For experiment [5] the target is unchanged. The experiment can be described thus: KvBeta positive modulators, primary screen, biochemical, NADPH fluorescence (AID 623;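 active means NADPH fluorescence slope more negative than the mean of all samples by about 3 SD, 99.7% confidence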;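 further: fluorescence intensity change per second fitted from 20 to 320 s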). The following applies: Recombinant KvBeta, NADPH fluorescence decrease slope, 10 min; at 10 µM; stronger effect = lower value.
In experiment [6] the target is Alpha-2C adrenergic receptor (Homo sapiens) (UniProt P18825). Kind of experiment: modulators of alpha2C/GIRK thallium flux, primary screen, cell-based, HEK293 alpha2C/GIRK1/2 (AID 624;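 active means fluorescence slope after compound addition differing from the mean of all screened samples at 99.7% confidence, in either direction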;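 further: slope of fluorescence ratio to pre-addition baseline per second over 15 to 24 s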). The note with it: thallium flux BTC fluorescence, at 10 µM, actives lie on both sides.
Experiment [7] is described as follows: inhibitors of Sendai virus-induced IRF3 signaling, primary screen, TLR/RLR signaling modifier project, cell-based, Sendai virus stimulus, luciferase, 10K MLSCN set (AID 602276;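 active means inhibition at or above 50% at 10 µM; inactive means inhibition below 50%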;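 further: firefly luciferase from ISG56 promoter only with Renilla not read in this screen; 0% = Sendai virus plus DMSO and 100% = medium plus DMSO without virus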). The note with it: HEK293 RL24 IRF3 luciferase reporter, at 10 µM, stronger effect = higher value.
The nature of experiment [8]: inhibitors of poly I:C-induced TLR3 signaling, primary screen, cell-based, poly I:C stimulus, luciferase, 10K MLSCN set (AID 602277;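 active means inhibition of the reporter signal at or above 50%; inactive means inhibition below 50%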). The following applies: HEK293-TLR3 RL24 IRF3 luciferase reporter, at 10 µM, stronger effect = higher value. On the technique in general: Reporter assays use an easily measured gene product as a stand-in for the process of interest.

Alpha-2C adrenergic receptor (Homo sapiens), sequence (P18825 whole entry, looked up): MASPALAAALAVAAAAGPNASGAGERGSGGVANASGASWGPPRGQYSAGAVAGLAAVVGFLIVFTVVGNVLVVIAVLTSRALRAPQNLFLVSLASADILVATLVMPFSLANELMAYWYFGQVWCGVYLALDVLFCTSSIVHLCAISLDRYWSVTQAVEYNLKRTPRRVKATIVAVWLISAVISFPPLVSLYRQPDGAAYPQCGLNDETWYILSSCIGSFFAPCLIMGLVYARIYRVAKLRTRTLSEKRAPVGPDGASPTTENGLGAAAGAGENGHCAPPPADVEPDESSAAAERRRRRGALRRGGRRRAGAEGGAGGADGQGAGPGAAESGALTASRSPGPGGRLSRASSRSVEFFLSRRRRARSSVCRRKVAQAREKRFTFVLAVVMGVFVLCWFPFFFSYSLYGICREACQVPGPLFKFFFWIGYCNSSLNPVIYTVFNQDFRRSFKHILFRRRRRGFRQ
Voltage-gated potassium channel subunit beta-2 (Rattus norvegicus), sequence (P62483 whole entry, looked up): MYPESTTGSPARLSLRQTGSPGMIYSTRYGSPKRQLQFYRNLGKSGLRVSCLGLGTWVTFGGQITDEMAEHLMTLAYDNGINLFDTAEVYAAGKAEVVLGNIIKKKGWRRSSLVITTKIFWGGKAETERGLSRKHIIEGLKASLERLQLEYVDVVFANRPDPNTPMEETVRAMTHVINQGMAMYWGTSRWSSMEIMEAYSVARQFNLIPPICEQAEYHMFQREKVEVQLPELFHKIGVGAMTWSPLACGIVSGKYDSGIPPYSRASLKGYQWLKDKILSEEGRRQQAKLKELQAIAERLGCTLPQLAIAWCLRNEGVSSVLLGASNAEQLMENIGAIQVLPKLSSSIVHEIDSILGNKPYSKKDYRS

As usually defined, the inhibition is the relative decrease from the control value, in per cent. In the case of `Cc1ccccc1C(=O)Nc1c(C(=O)N2CCCC2)cnn1-c1ccccc1`, in experiment [1], the cell count came out at 314. For the same compound, the inhibition in experiment [1] is -6.8% (inactive); in experiment [3] it was -34.4% (inactive); in experiment [7], 13.2% (inactive); in experiment [8], 26.1% (inactive). Further, in experiment [2], the inhibition of aggregation was 2.8% (inactive). In addition, the nuclei count in experiment [2] was 83.6%; in experiment [3], 84%. For the same compound, in experiment [4], the fluorescence slope is -0.596 (inactive). Besides, the NADPH fluorescence slope in experiment [5] was -2.6e-05 (inactive). Besides, the slope in experiment [6] was 0.00707 (inactive).
With `CCCCn1c(NCc2ccccc2O)nc2ccccc21`, the cell count in experiment [1] was determined as 790. Moreover, the inhibition in experiment [1] is -6.4% (inactive); in experiment [3], -63% (inactive); in experiment [7], 0.354% (inactive); in experiment [8] it was 25.3% (inactive). For the same compound, in experiment [2], the inhibition of aggregation was 14.4% (inactive). Also, the results for the nuclei count in experiment [2] and in experiment [3] were 107% and 120%, respectively. Also, the fluorescence slope in experiment [4] was -0.567 (inactive). In addition, the NADPH fluorescence slope in experiment [5] was -5.9e-06 (inactive). Besides, in experiment [6], the slope was 0.00728 (inactive).
Turning to `Cn1c(/C=N/n2cnnc2)nc2ccccc21`, the cell count in experiment [1] is 448. Also, the inhibition in experiment [1] is 3.5% (inactive); in experiment [3], -12.1% (inactive); in experiment [7], 6.17% (inactive); in experiment [8], 35.3% (inactive). Besides, the inhibition of aggregation in experiment [2] was -4.4% (inactive). For the same compound, the nuclei count was 114% in experiment [2] and 123% in experiment [3]. The fluorescence slope in experiment [4] is -0.0404 (active). Besides, the NADPH fluorescence slope in experiment [5] was -7e-06 (inactive). In experiment [6], the slope was 0.00495 (inactive).
In the case of `COc1cc2c(cc1OC)C(c1ccc(C)o1)CC(=O)N2` (stereo not given), the cell count in experiment [1] came to 748. Besides, the inhibition in experiment [1] is 0% (inactive); in experiment [3], -48.1% (inactive); in experiment [7], 11.9% (inactive); in experiment [8], 30.4% (inactive). For the same compound, the inhibition of aggregation in experiment [2] is -33.4% (inactive). The values for the nuclei count in experiment [2] and in experiment [3] were 112% and 122%, respectively. For the same compound, in experiment [4], the fluorescence slope is -0.574 (inactive). The NADPH fluorescence slope in experiment [5] was -3e-05 (inactive). In addition, the slope in experiment [6] is 0.00589 (inactive).
Take `O=C(CCn1c(=O)oc2ccccc21)NCc1ccco1`: the cell count in experiment [1] was 686. The inhibition in experiment [1] is -5.9% (inactive); in experiment [3] it was -32.5% (inactive); in experiment [7] it was -5.54% (inactive); in experiment [8], 6.8% (inactive). Also, in experiment [2], the inhibition of aggregation was -10% (inactive). Also, the nuclei count in experiment [2] was determined as 104%; in experiment [3] it was 127%. For the same compound, in experiment [4], the fluorescence slope was -0.598 (inactive). Also, the NADPH fluorescence slope in experiment [5] is -5.1e-05 (inactive). The slope in experiment [6] is 0.00749 (inactive).
Consider `CCOC(=O)c1sc(N)c(C(=O)OCC)c1COC(=O)C1CC(=O)N(Cc2ccco2)C1` (stereo not given), for which, in experiment [1], the cell count was determined as 780. Further, the inhibition in experiment [1] was 2.9% (inactive); in experiment [3], -33.4% (inactive); in experiment [7], -20.6% (inactive); in experiment [8] it was -13.3% (inactive). For the same compound, the inhibition of aggregation in experiment [2] is -82.9% (inactive). In addition, the nuclei count in experiment [2] came to 104%; in experiment [3] it was 116%. Further, in experiment [4], the fluorescence slope was -0.526 (inactive). Besides, the NADPH fluorescence slope in experiment [5] is -4.5e-05 (inactive). For the same compound, in experiment [6], the slope is 0.00648 (inactive).
`Cc1nc2sc(C(c3ccccc3)N3CCN(c4ccccc4F)CC3)c(O)n2n1` (stereo not given): the cell count in experiment [1] was 305. The inhibition in experiment [1] is -1% (inactive); in experiment [3], 8.6% (inactive); in experiment [7], 5.03% (inactive); in experiment [8], 5.62% (inactive). Further, in experiment [2], the inhibition of aggregation is -6.7% (inactive). Also, the nuclei count turned out to be 83.6% in experiment [2] and 91.8% in experiment [3]. The fluorescence slope in experiment [4] is -0.437 (inactive). Moreover, the NADPH fluorescence slope in experiment [5] is 0.000106 (inactive). Besides, in experiment [6], the slope is 0.00618 (inactive).
`CC1CCN(c2c(NCc3ccc(C(=O)N4c5ccccc5CC4C)cc3)c(=O)c2=O)CC1` (stereo not given): in experiment [1], the cell count was 726. Moreover, the inhibition in experiment [1] is -5.7% (inactive); in experiment [3], -38.2% (inactive); in experiment [7] it was 21.8% (inactive); in experiment [8], 45.8% (inactive). Moreover, the inhibition of aggregation in experiment [2] is 31.5% (inactive). Moreover, the results for the nuclei count in experiment [2] and in experiment [3] were 104% and 105%, respectively. In addition, the fluorescence slope in experiment [4] was -0.572 (inactive). For the same compound, the NADPH fluorescence slope in experiment [5] is -3.6e-05 (inactive). Also, in experiment [6], the slope was 0.00643 (inactive).
As for `CCN(CC)CCNC(=O)c1ccc(N2CCCCC2)c(NS(=O)(=O)c2ccc(C)cc2)c1`, in experiment [1], the cell count came out at 370. In addition, the inhibition in experiment [1] is 6.9% (inactive); in experiment [3], -16% (inactive); in experiment [7], 13.5% (inactive); in experiment [8] it was 13.1% (inactive). The inhibition of aggregation in experiment [2] was 1.6% (inactive). Besides, the results for the nuclei count in experiment [2] and in experiment [3] were 97.8% and 122%, respectively. For the same compound, the fluorescence slope in experiment [4] is -0.557 (inactive). Moreover, the NADPH fluorescence slope in experiment [5] is -3.5e-05 (inactive). The slope in experiment [6] was 0.00347 (inactive).
Take `CCn1nc(C(=O)OCC(=O)N2CCc3ccccc32)c2ccccc2c1=O`: the cell count in experiment [1] is 301. Further, the inhibition is -8.8% (inactive) in experiment [1], 25.7% (inactive) in experiment [3], -3.24% (inactive) in experiment [7] and 13.2% (inactive) in experiment [8]. For the same compound, in experiment [2], the inhibition of aggregation is 4.1% (inactive). Further, the nuclei count in experiment [2] came to 68.3%; in experiment [3], 96.8%. Moreover, the fluorescence slope in experiment [4] was -0.297 (inactive). In experiment [5], the NADPH fluorescence slope was 2.7e-05 (inactive). Also, the slope in experiment [6] is 0.00506 (inactive).

The record behind these values is PubChem BioAssay.
